# In PMC5540273 (PLoS ONE, 2017):
# System: EGFR
# Conditions: concentration: 1 μM, replicates: in singlicate; n = 1
# 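Also: KINOMEscan kinase panel screen.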
row,SMILES,%Inh [%]
1,COc1ccc2cc(-c3nc(-c4ccccc4C(C)C)[nH]c3-c3ccncc3)ccc2c1 [SB-660566],18
2,COc1ccc(Nc2nccc(N3CCC(NC(=O)C(C)c4ccc(Cl)cc4)CC3)n2)cc1 (centres unmarked) [GSK1379812],0
3,Cc1ccccc1-c1cc(-c2c[nH]nc2-c2ccccn2)ccn1 [GW680061],38
4,CC[C@@H]1CO[C@H](C(=O)Nc2ccccc2)CN1c1cc(-c2ccc3c(N)n[nH]c3c2)nc(NC)n1 [GSK2376236],71
5,O=C1NC(=O)C(c2ccc(Cl)cc2)=C1Nc1cccc(Cl)c1 [SB-317651],20
6,Cc1c(Cn2c3ccccc3n3c(=O)cc(N4CCOCC4)nc23)cccc1C(F)(F)F [GSK2306394],48
7,Cc1ccc(NC(=O)Nc2ccccc2F)cc1-c1ccc(C(=O)Nc2ccncc2)cc1 [GSK1398477],24
8,O=c1cc(N2CCOCC2)nc2n(Cc3cccc(Cl)c3Cl)c3ccccc3n12 [GSK2299009],30
9,CC(=O)c1c(C)c2cnc(Nc3ccn(C)n3)nc2n(C2CCCC2)c1=O,5
10,COc1cccc(CNC(=O)NC2CCN(c3ccnc(Nc4ccc(F)cc4)n3)C2)c1 (centres unmarked) [GSK1379723],21
11,CC(=O)c1c(C)c2cnc(Nc3ccc(N4CCNCC4)cn3)nc2n(C2CCCC2)c1=O,4
12,COc1cccc(C2=C(Nc3cc(Cl)c(O)c(Cl)c3)C(=O)NC2=O)c1 [SB-390767],0
13,Cc1ccccc1Cn1ccn2c(=O)cc(N3CCOCC3)nc12 [GSK2269905],15
14,Fc1ccc(-c2nn3cccc(F)c3c2-c2ccncc2)cc1 [GW475620],52
15,Cc1nccc(-c2c(-c3ccc(F)cc3)ncn2CCCN2CCOCC2)n1.Cl [SB-282975],17
16,Cc1cccc2c(-c3ccncn3)c(-c3ccc(F)cc3)nn12 [GW515532],47
17,COc1ccc(Nc2nccc(NCCNC(=O)Nc3cc(C)ccc3C)n2)cc1 [GSK1379899],27

row,SMILES,%Inh [%]
1,Nc1nccc(-c2c(-c3ccc(F)cc3)ncn2C2CCN(Cc3ccccc3)CC2)n1 [SB-219980],10
2,CS(=O)(=O)Cc1ccc(Nc2nccc(-c3c(-c4cccc(NC(=O)C5CCCCC5)c4)nn4ncccc34)n2)cc1 [GSK350559],68
3,Cc1ccc(NC(=O)Nc2ccc(Cl)c(C(F)(F)F)c2)cc1-c1ccc(C(=O)Nc2ccncc2)cc1 [GSK1398470],25
4,O=c1cc(N2CCOCC2)nc2n(Cc3ccccc3F)ccn12 [GSK2297428],18
5,O=C(Nc1n[nH]c2nc(-c3ccco3)c(Br)cc12)C1CCN(Cc2ccccc2)C1.O=C(O)[C@H](O)[C@@H](O)C(=O)O (centres unmarked) [SB-742034],1
6,CCn1c(-c2c(N)noc2C)nc2cnccc21 [SB-737856],24
7,Cn1cnc2c(N)ncnc21 [SKF-97623],13
8,O=C(Nc1n[nH]c2cc(-c3ccsc3)ccc12)C1CC1 [SB-732932],0
9,CN1c2ccc(-c3ccc(C(N)=O)cc3)cc2-c2[nH]ncc2S1(=O)=O,0
10,Cl.Cl.Cl.N#Cc1ccc(CCNc2nccc(-c3cccc(CN4CCNCC4)c3)n2)cc1 [GSK2137462],11
11,Cn1cncc1C(=O)NC1CCN(c2ccnc(Nc3ccc(F)cc3)n2)C1 (centres unmarked) [GSK1379717],15
12,Cc1cnc(N)c(/C=C/c2cncc(C(=O)NCCc3ccc(Cl)cc3Cl)c2)c1.Cl [GSK190937],0
13,CNCc1ccc2nc(NC(=O)c3ccc(C(C)(C)C)cc3)cn2c1,0
14,CNc1cc(-c2ccc3c(N)n[nH]c3c2)nc(N)n1 [GSK2224810],17
15,CNc1nc(-c2ccc3c(N)n[nH]c3c2)cc(N2C[C@@H](C(=O)Nc3ccccc3)CC[C@H]2C)n1 [GSK2298859],31
16,COc1ccc(Nc2nccc(N3CCC(NC(=O)c4cc5ccccc5s4)C3)n2)cc1 (centres unmarked) [GSK1379738],0
17,COc1ccc(CSc2nnc(-c3ccc4nccn4c3)o2)cc1C(F)(F)F,4

# System: EIF2AK1
# Conditions: concentration: 1 μM, replicates: in singlicate; n = 1
row,SMILES,%Inh [%]
1,COc1cc2ncnc(Nc3cccc(Br)c3)c2cc1OC.Cl [GI230329],47
2,CS(=O)(=O)CCNCc1nc(-c2ccc3ncnc(Nc4ccc(OCc5ccccc5)c(Cl)c4)c3c2)cs1.Cl [GW582764],0
3,COc1ccc2cc(-c3nc(-c4ccccc4C(C)C)[nH]c3-c3ccncc3)ccc2c1 [SB-660566],3
4,COc1ccc(Nc2nccc(N3CCC(NC(=O)C(C)c4ccc(Cl)cc4)CC3)n2)cc1 (centres unmarked) [GSK1379812],0
5,Cc1ccccc1-c1cc(-c2c[nH]nc2-c2ccccn2)ccn1 [GW680061],0
6,CC[C@@H]1CO[C@H](C(=O)Nc2ccccc2)CN1c1cc(-c2ccc3c(N)n[nH]c3c2)nc(NC)n1 [GSK2376236],0
7,O=C1NC(=O)C(c2ccc(Cl)cc2)=C1Nc1cccc(Cl)c1 [SB-317651],4
8,Cc1c(Cn2c3ccccc3n3c(=O)cc(N4CCOCC4)nc23)cccc1C(F)(F)F [GSK2306394],0
9,Cc1ccc(NC(=O)Nc2ccccc2F)cc1-c1ccc(C(=O)Nc2ccncc2)cc1 [GSK1398477],0
10,O=c1cc(N2CCOCC2)nc2n(Cc3cccc(Cl)c3Cl)c3ccccc3n12 [GSK2299009],24
11,CC(=O)c1c(C)c2cnc(Nc3ccn(C)n3)nc2n(C2CCCC2)c1=O,0
12,COc1cccc(CNC(=O)NC2CCN(c3ccnc(Nc4ccc(F)cc4)n3)C2)c1 (centres unmarked) [GSK1379723],0
13,CC(=O)c1c(C)c2cnc(Nc3ccc(N4CCNCC4)cn3)nc2n(C2CCCC2)c1=O,0
14,COc1cccc(C2=C(Nc3cc(Cl)c(O)c(Cl)c3)C(=O)NC2=O)c1 [SB-390767],0
15,Cc1ccccc1Cn1ccn2c(=O)cc(N3CCOCC3)nc12 [GSK2269905],8
16,Fc1ccc(-c2nn3cccc(F)c3c2-c2ccncc2)cc1 [GW475620],0
17,Cc1nccc(-c2c(-c3ccc(F)cc3)ncn2CCCN2CCOCC2)n1.Cl [SB-282975],14
18,Cc1cccc2c(-c3ccncn3)c(-c3ccc(F)cc3)nn12 [GW515532],0
19,COc1ccc(Nc2nccc(NCCNC(=O)Nc3cc(C)ccc3C)n2)cc1 [GSK1379899],0

row,SMILES,%Inh [%]
1,Nc1nccc(-c2c(-c3ccc(F)cc3)ncn2C2CCN(Cc3ccccc3)CC2)n1 [SB-219980],0
2,CS(=O)(=O)Cc1ccc(Nc2nccc(-c3c(-c4cccc(NC(=O)C5CCCCC5)c4)nn4ncccc34)n2)cc1 [GSK350559],22
3,Cc1ccc(NC(=O)Nc2ccc(Cl)c(C(F)(F)F)c2)cc1-c1ccc(C(=O)Nc2ccncc2)cc1 [GSK1398470],78
4,O=c1cc(N2CCOCC2)nc2n(Cc3ccccc3F)ccn12 [GSK2297428],0
5,O=C(Nc1n[nH]c2nc(-c3ccco3)c(Br)cc12)C1CCN(Cc2ccccc2)C1.O=C(O)[C@H](O)[C@@H](O)C(=O)O (centres unmarked) [SB-742034],33
6,CCn1c(-c2c(N)noc2C)nc2cnccc21 [SB-737856],3
7,Cn1cnc2c(N)ncnc21 [SKF-97623],0
8,O=C(Nc1n[nH]c2cc(-c3ccsc3)ccc12)C1CC1 [SB-732932],0
9,CN1c2ccc(-c3ccc(C(N)=O)cc3)cc2-c2[nH]ncc2S1(=O)=O,0
10,Cl.Cl.Cl.N#Cc1ccc(CCNc2nccc(-c3cccc(CN4CCNCC4)c3)n2)cc1 [GSK2137462],2
11,Cn1cncc1C(=O)NC1CCN(c2ccnc(Nc3ccc(F)cc3)n2)C1 (centres unmarked) [GSK1379717],3
12,CS(=O)(=O)CCNCc1nc(-c2ccc3ncnc(Nc4ccc5c(cnn5Cc5ccccc5)c4)c3c2)cs1.Cl.Cl [GW569716],0
13,Cc1cnc(N)c(/C=C/c2cncc(C(=O)NCCc3ccc(Cl)cc3Cl)c2)c1.Cl [GSK190937],0
14,CNCc1ccc2nc(NC(=O)c3ccc(C(C)(C)C)cc3)cn2c1,4
15,CNc1cc(-c2ccc3c(N)n[nH]c3c2)nc(N)n1 [GSK2224810],0
16,CNc1nc(-c2ccc3c(N)n[nH]c3c2)cc(N2C[C@@H](C(=O)Nc3ccccc3)CC[C@H]2C)n1 [GSK2298859],0
17,COc1ccc(Nc2nccc(N3CCC(NC(=O)c4cc5ccccc5s4)C3)n2)cc1 (centres unmarked) [GSK1379738],0
18,COc1ccc(CSc2nnc(-c3ccc4nccn4c3)o2)cc1C(F)(F)F,7
